Source: PubChem BioAssay (National Center for Advancing Translational Sciences (NCATS))
IL1B secr inh: qHTS for Inhibitors of Inflammasome Signaling: IL-1-beta AlphaLISA Primary Screen; THP-1 LPS/ATP IL-1B secretion, AlphaLISA, 16 h; active compounds read low; activity change, % at 57.5 µM; 4.7% of 360,000 active; AID 743279, 2014; in the data active = activity change below about -50%; inconclusive = mostly about -30% to -49%
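Secreted IL-1B measured by AlphaLISA bead assay after 16 h compound exposure of THP-1 cells; compounds (final up to 57.5 uM) added 1 h before LPS (250 ng/mL) and ATP (1.25 mM) stimulation; lower signal means less secretion.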
HT1080-NT tox: qHTS for induction of synthetic lethality in tumor cells producing 2HG: qHTS for the HT-1080-NT fibrosarcoma cell line; Potency, µM (top dose mostly 46.1 µM), for the others: at the top dose activity, negative = less viability, most hits filed as cytotoxic; 1.6% of 360,000 active; HT-1080-NT fibrosarcoma viability, CellTiter-Glo ATP luminescence, 48 h; AID 686970, 2013;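 also: NT is the 2HG producing partner of a matched IDH1 knockdown line; potency is read from the fitted curve at half-maximal effect; 0% = DMSO-treated cells and -100% = media-only wells without cells; nearly all actives have a fitted effect of over 55% in size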
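Fibrosarcoma NT cells, 750 per well in 5% FBS RPMI, were exposed to compound for 48 hours. Viability: CellTiter-Glo luminescence.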
HT1080 IDH1KD tx: qHTS for induction of synthetic lethality in tumor cells producing 2HG: qHTS for the HT-1080-IDH1KD cell line | HT-1080 IDH1 knockdown viability, ATP luminescence, 48 h | Potency, µM (titrated, usually from 46.1 µM), for inactives: top-dose activity, negative = toxicity, usual class: cytotoxic | 2% of 360,000 active | AID 686971, 2013;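 also: potency is read from the fitted curve at half-maximal effect; 0% = DMSO wells and -100% = cell-free medium wells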
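IDH1KD HT-1080 cells, 750/well, RPMI + 5% FBS; compound pinned after 2 h settling; 48 h, 37 °C; CellTiter-Glo luminescence; % activity normalised to DMSO and no-cell wells; curves fitted, classed by r2 and efficacy.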
DT40 TDP1 no CPT: qHTS for Inhibitors of human tyrosyl-DNA phosphodiesterase 1 (TDP1): qHTS in cells in absence of CPT. DT40 Tdp1-/- hTDP1 cells, no CPT, ATP luminescence, 48 h. Potency, µM (highest dose often 46.2 µM), inactives show top-dose activity change, negative = growth inhibition, hits mostly inhibitors. 15% of 420,000 active. AID 686978, 2013; also: potency is read from the fitted curve at half-maximal effect; nearly all actives have a fitted effect of over 55% in size
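Chicken DT40 Tdp1-/- cells stably complemented with human TDP1 were seeded at 400 cells/well with DMSO in place of 20 nM camptothecin. After compound pinning, cells grew at least 48 hr at 37 °C; viability read by CellTiter-Glo luminescence.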
ELG1 repair inh: qHTS screen for small molecules that inhibit ELG1-dependent DNA repair in human embryonic kidney (HEK293T) cells expressing luciferase-tagged ELG1. 2.3% of 330,000 active. Potency, µM (top dose mostly 46.1 µM), for inactives: at the highest dose activity change, negative = inhibition, actives largely listed as inhibitors. AID 504467, 2011. HEK293T ELG1-luciferase reporter, luminescence, 16 h; DNA damage induced by 5-fluorouridine; also: potency is read from the fitted curve at half-maximal effect; nearly all actives have a fitted effect of over 55% in size
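5-Fluorouridine DNA damage + compound/DMSO, 2,000 cells/well, 16 h, 37 °C/5% CO2. ONE-Glo, 30 min RT, luminescence. Readout = decrease in reporter signal.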
DT40 TDP1 CPT: qHTS for Inhibitors of human tyrosyl-DNA phosphodiesterase 1 (TDP1): qHTS in cells in presence of CPT. chicken DT40 Tdp1-/-;hTDP1 cells + 20 nM CPT, ATP luminescence, 48 h. Potency, µM (series often up to 46.2 µM), without a hit: top-dose activity change, negative = growth inhibition, most hits filed as inhibitors. 12% of 420,000 active. AID 686979, 2013; also: potency is read from the fitted curve at half-maximal effect; nearly all actives have a fitted effect of over 55% in size
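Chicken DT40 Tdp1-/- cells complemented with human TDP1, 400 cells/well, exposed to compounds plus 20 nM camptothecin for at least 48 h at 37 C; viability read as ATP content by CellTiter-Glo luminescence.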
* marks the source's active call; other numbers are inactive results; i = inactive; ? = inconclusive; . = not tested or not shown; [ ] = remark or other dose. Compounds with a hit are over-represented: about 19% of the library has one in this group of screens. Unless noted, calls follow the shape of the dose curve; as a rule, active = well fitted curve in the direction sought with a large enough effect; inconclusive = small, poorly fitted or top-dose-only effect, or another doubt; inactive = no such curve, though single readings can be large; an effect the other way counts as inactive or inconclusive. Unless noted, % is scaled to controls: 0 for no effect and ±100 for the full control effect.

SMILES	IL1B secr inh	HT1080-NT tox	HT1080 IDH1KD tx	DT40 TDP1 no CPT	ELG1 repair inh	DT40 TDP1 CPT
C/C(Cl)=C/Cn1c(N2CCCC2)nc2c1c(=O)n(C)c(=O)n2C	16	-10%	0%	?	?	?
CCCCCCn1c(=O)[nH]c2c(c1=O)CCC2	-1	-2%	-2%	1%	0%	11%
Cn1c(=O)c2c(nc(CN3CCN(c4ccccc4)CC3)n2Cc2ccccc2F)n(C)c1=O	.	.	.	.	-26%	.
O=C(C[n+]1cc(-c2ccc(F)cc2)n2c1CCC2)N1c2ccccc2Sc2ccccc21	-50*	-12%	-12%	13µM*	?	15µM*
CCc1c(C)nc(SCC(=O)N2CC(C)OC(C)C2)[nH]c1=O (configuration not stated)	-8	-2%	0%	-2%	?	1%
c1ccc(-[n+]2nc(Nc3cccc4ccccc34)sc2-c2c3ccccc3cc3ccccc23)cc1	-9	3.7µM*	8.2µM*	15µM*	-12%	?
O=C(NC1CCCC1)C(c1ccccc1)N(Cc1ccc(F)cc1)C(=O)c1csnn1 (configuration not stated)	-4	3%	-4%	-8%	-2%	-14%
COc1ccc(NC(=O)c2oc3ccccc3c2NC(=O)C2CCCO2)cc1OC (configuration not stated)	0	-1%	-18%	18µM*	?	?
CNc1nc(-c2ccc(OC)cc2)c(-c2ccc(OC)cc2)s1	-22	-8%	-15%	-4%	?	5%
O=C(NNS(=O)(=O)c1ccccc1[N+](=O)[O-])c1cc2ccccc2cc1O	13	?	?	-9%	-4%	1%
Cc1cc(F)ccc1C(O)c1ncc(-c2ccccc2F)[nH]1 (configuration not stated)	6	-10%	-11%	-25%	.	?
O=C(NCc1ccncc1)Nc1cccc(Cl)c1	42	-15%	-7%	-21%	?	-7%
Cc1ccc(-c2cc(C(F)(F)F)n3nc(C(=O)Nc4sc5c(c4C#N)CCC(C)C5)cc3n2)cc1 (configuration not stated)	.	.	.	-16%	.	-14%
Cc1cc(C2=NNC(=Nc3ccccc3)SC2)c(C)n1C	-20	7%	-2%	?	?	?
CC(C)c1ccc(NC(=O)Cn2c(=O)n(CC3CCC(C(=O)NCCc4ccccc4)CC3)c(=O)c3ccccc32)cc1 (configuration not stated)	.	.	.	15µM*	.	16µM*
O=C1NN=C(c2ccc(Br)cc2)CC1c1ccc(Cl)cc1 (configuration not stated)	-85*	0%	-14%	?	-4%	?
CCOC(=O)[C@]12CCCC=C1N(Cc1cccc3ccccc13)C(=O)[C@H](CC(=O)NCc1cccc3ccccc13)C2	-6	-10%	-28%	?	.	?
COc1ccc(Nc2ncc(C(=O)N3CCN(Cc4ccccc4)CC3)c3ccccc23)cc1	-97*	-1%	-13%	?	16µM*	18µM*
COc1ccccc1CNC(=O)CN1C(=O)COc2ccc(S(=O)(=O)N3CCCCC3)cc21	-8	8%	9%	?	18%	?
CNC(=O)c1ccccc1Sc1ccc2c(/C=C/c3ccccn3)n[nH]c2c1	.	.	.	2.7µM*	.	4.2µM*
COc1ccc(-c2ccc3c(c2)S(=O)(=O)c2cccc(C(=O)N4CCN(c5ccc(Cl)cn5)CC4)c2C3=O)cc1OC	61	5%	-3%	?	?	-5%
N#Cc1cccc(OCCCN2CCC(C(O)(c3ccccc3)c3ccccc3)CC2)c1	-57*	?	?	16µM*	.	?
COc1ccc(Nc2cc(C(=O)NCc3ccco3)c3ccccc3n2)c(OC)c1	9	-1%	-3%	23µM*	?	?
CCCNC(=S)Nc1c(C)n(C)n(-c2ccccc2)c1=O	-4	-6%	-8%	7%	12%	2%
CN(C)CC#Cc1cncc(C(=O)NNC(=O)Nc2ccc(Cl)cc2)c1	2	13%	12%	12%	0%	4%
SMILES	IL1B secr inh	HT1080-NT tox	HT1080 IDH1KD tx	DT40 TDP1 no CPT	ELG1 repair inh	DT40 TDP1 CPT
COCCN1C(=O)/C(=C/c2ccc(N3CCCC3)cc2C)SC1=S	0	-2%	-1%	?	5%	?
CSCCC(NC(=O)c1ccccc1Br)C(=O)NNC(=O)C1COc2ccccc2O1 (configuration not stated)	2	4%[9.24 µM]	-1%	3%	.	-15%
O=S(=O)(CC(CN1CCCC1)N1CCCC1)c1ccc2ccccc2c1 (configuration not stated)	-107*	16µM*	23µM*	4.6µM*	12µM*	3.3µM*
N#CC1(NC(=O)COC(=O)C23CC4CC(CC(O)(C4)C2)C3)CCCCC1	i	8%	-15%	12%	12%	8%
CSC(=S)N/N=C/c1ccc(Br)cc1	13	7%	2%	17%	1%	-29%
N#C/C(=C\C=C\c1ccccc1)C(=O)NCc1cccnc1	-89*	?	?	29µM*	?	26µM*
Cn1c(C(=O)N2CCN(c3ccc(F)cc3)CC2)cc2ccccc21	6	0%	-1%	?	?	-3%
COc1ccc(-c2noc(-c3ccc(NCc4ccccc4OC)c([N+](=O)[O-])c3)n2)cc1	.	.	.	?	.	-18%
COc1ccc(CNC(=O)c2ccc(-c3ccc(F)c(F)c3)c3ccoc23)cc1OC	-12	-24%	-25%	15µM*	.	21µM*
Cc1cccc(C)c1NC(=O)c1c[nH]c2ccccc12	-21	-19%	-25%	26µM*	?	18µM*
